According to article PMC7862700, “An all-to-all approach to the identification of sequence-specific readers for epigenetic DNA modifications on cytosine”:

Tests used:
Test in all cases: DAPPL (digital affinity profiling via proximity ligation, sequencing); 10 mM Tris-HCl pH 7.5, 50 mM NaCl, 1 mM DTT, 4% glycerol, room temperature, 30 min; GST-TFs on glutathione beads, 16-mer random dsDNA library, 0.1% formaldehyde crosslink after washing; high values mean tight binding
Details in all cases: protein: recombinant; tags: N-terminal GST; dsDNA, one strand shown
FLI1 = target: T1, FLI1 (Homo sapiens, UniProt Q01543 1-452)
T1 sequence: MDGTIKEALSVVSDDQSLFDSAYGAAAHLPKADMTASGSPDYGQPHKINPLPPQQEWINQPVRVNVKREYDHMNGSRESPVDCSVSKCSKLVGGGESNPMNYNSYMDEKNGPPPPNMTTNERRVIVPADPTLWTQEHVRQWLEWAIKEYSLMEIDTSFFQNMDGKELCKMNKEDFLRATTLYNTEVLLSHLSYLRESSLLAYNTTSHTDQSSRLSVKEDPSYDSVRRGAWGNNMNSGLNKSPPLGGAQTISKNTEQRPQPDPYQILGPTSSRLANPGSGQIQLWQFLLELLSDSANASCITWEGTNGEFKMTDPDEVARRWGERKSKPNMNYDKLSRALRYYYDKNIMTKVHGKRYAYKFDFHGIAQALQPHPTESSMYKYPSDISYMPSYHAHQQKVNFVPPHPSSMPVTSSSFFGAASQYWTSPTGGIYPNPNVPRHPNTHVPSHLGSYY
Summary of the method: (§1)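 Yeast served to express human transcription factors as GST fusions, which were then captured on glutathione beads and labelled with DNA barcodes. Pooled with a tag-only sample, they were incubated with 200 nmole of a 16-mer random double-stranded DNA library for 30 min at room temperature in Tris/NaCl/DTT/glycerol buffer, washed, crosslinked with 0.1% formaldehyde, ligated by proximity, amplified by PCR and sequenced. Dividing each hexamer's read frequency for a factor by its frequency for the tag-only sample gives the binding signal.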

ELK1 = target: T2, ELK1 (Homo sapiens, UniProt P19419 1-428)
T2 sequence: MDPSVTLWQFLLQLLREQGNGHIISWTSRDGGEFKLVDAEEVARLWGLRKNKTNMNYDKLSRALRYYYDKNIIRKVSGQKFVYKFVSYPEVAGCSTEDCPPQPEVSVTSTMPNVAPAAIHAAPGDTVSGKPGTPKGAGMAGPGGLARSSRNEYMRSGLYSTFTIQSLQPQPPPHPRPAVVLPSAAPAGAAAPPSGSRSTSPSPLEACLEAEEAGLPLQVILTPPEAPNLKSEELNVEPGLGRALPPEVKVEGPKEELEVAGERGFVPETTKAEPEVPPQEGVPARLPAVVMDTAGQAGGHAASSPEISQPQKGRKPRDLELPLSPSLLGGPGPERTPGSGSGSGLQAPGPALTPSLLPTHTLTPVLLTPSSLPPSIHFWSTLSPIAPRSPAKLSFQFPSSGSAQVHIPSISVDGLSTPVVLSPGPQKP
Summary of the method: as §1

GABPA = target: T3, GABPA (Homo sapiens, UniProt Q06546 1-454)
T3 sequence: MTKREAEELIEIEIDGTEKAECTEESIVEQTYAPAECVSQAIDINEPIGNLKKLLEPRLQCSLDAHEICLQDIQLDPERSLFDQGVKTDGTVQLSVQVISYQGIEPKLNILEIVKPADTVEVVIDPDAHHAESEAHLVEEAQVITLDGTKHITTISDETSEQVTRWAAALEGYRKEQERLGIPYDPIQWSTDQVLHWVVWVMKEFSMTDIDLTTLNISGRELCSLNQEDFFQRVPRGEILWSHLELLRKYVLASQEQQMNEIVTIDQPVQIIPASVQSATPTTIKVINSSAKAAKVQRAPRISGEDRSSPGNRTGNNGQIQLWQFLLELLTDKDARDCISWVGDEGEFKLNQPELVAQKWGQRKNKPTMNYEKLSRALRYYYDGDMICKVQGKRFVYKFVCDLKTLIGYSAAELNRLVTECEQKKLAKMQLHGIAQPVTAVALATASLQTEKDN
Summary of the method: as §1

ERG = target: T4, ERG (Homo sapiens, UniProt P11308 1-479)
T4 sequence: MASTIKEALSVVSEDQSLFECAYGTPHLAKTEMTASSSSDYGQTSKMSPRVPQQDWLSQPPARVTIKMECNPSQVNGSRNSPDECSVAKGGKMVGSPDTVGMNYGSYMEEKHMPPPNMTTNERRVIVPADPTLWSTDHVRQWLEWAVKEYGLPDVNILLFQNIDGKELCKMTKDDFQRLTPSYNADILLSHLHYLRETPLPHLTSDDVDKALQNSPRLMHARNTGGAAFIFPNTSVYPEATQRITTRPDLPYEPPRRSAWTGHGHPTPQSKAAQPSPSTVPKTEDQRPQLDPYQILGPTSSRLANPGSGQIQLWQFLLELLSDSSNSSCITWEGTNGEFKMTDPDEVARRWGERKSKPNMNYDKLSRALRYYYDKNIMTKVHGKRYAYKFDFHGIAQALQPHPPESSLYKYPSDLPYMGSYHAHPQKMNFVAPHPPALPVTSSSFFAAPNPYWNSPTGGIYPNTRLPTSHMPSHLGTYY
Summary of the method: as §1

ELF1 = ELF1 (Homo sapiens, UniProt P32519 1-619)
ELF1, sequence (P32519 whole entry): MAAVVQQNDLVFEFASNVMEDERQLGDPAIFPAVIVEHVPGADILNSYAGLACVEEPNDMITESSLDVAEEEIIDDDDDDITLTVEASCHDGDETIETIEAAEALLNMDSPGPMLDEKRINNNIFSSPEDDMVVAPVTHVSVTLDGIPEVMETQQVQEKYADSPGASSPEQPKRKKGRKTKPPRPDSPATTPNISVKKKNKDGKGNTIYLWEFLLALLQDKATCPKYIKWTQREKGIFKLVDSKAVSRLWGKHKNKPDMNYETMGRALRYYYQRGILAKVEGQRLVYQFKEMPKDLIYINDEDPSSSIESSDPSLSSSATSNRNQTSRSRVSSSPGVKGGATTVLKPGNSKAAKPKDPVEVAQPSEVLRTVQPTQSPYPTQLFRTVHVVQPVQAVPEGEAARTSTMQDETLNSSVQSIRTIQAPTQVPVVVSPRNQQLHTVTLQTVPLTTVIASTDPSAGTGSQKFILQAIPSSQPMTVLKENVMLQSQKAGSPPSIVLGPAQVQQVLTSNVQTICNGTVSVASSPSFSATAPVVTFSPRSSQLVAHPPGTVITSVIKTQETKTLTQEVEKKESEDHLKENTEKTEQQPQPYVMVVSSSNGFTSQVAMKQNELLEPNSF
Summary of the method: as §1

EHF = target: T5, EHF (Homo sapiens, UniProt Q9NZC4 1-300)
T5 sequence: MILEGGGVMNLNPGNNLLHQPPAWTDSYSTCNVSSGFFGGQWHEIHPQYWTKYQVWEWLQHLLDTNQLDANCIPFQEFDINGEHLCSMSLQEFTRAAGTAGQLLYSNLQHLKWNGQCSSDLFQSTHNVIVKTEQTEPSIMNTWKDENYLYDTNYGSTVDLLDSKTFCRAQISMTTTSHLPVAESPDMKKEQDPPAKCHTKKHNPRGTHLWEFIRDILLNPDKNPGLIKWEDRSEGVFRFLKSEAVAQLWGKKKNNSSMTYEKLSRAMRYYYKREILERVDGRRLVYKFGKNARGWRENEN
Summary of the method: as §1

SPI1 = SPI1 (Homo sapiens, UniProt P17947 1-270)
Summary of the method: as §1

SPIB = SPIB (Homo sapiens, UniProt Q01892 1-262)
SPIB, sequence (Q01892 whole entry): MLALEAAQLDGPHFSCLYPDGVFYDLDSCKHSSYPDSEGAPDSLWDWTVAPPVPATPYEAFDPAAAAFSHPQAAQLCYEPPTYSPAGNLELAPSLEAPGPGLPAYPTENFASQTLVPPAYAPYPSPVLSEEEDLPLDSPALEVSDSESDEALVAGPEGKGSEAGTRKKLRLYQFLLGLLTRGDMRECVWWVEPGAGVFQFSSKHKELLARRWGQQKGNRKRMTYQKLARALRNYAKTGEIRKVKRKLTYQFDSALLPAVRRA
Summary of the method: as §1

ELK3 = target: T6, ELK3 (Homo sapiens, UniProt P41970 1-407)
T6 sequence: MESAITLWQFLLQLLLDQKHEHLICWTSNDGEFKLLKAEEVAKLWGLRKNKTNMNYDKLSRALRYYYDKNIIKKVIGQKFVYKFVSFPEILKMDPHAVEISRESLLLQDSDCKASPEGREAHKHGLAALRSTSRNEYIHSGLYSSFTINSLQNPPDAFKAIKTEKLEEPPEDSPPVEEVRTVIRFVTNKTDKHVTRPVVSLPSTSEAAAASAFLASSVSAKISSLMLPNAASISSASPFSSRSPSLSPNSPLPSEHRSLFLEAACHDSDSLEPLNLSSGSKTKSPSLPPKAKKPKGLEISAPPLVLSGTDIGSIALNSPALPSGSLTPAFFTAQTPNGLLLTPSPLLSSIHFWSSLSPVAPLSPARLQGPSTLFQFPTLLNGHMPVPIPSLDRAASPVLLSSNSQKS
Summary of the method: as §1

CAATAT
binding signal (FLI1): 1.27 fold enrichment (6-mer frequency, TF over GST control) | binding signal (ELK1): 1.29 fold enrichment (6-mer frequency, TF over GST control) | binding signal (GABPA): 1.26 fold enrichment (6-mer frequency, TF over GST control) | binding signal (ERG): 1.2 fold enrichment (6-mer frequency, TF over GST control) | binding signal (ELF1): 1.28 fold enrichment (6-mer frequency, TF over GST control) | binding signal (EHF): 1.24 fold enrichment (6-mer frequency, TF over GST control) | binding signal (SPI1): 1.23 fold enrichment (6-mer frequency, TF over GST control) | binding signal (SPIB): 1.23 fold enrichment (6-mer frequency, TF over GST control) | binding signal (ELK3): 1.31 fold enrichment (6-mer frequency, TF over GST control)
